In PubChem BioAssay AID1159580 (chemical genetic matrix, 2015):
“And” between values parts separate entries of the source, which are not always exact repeats. Equal values may be shown once. Screen size: about 5,500 compounds; about 2,000 (36%) were called active. Roughly 18% stayed inconclusive and do not appear here. Some of the results follow. Unmarked numbers belong to inactive results. Cut-off read from the data, not from the text of the source: active = normalized growth mostly below about 0.91 (no sharp cut-off); inconclusive = no clear call, values can overlap the other calls; inactive = mostly above about 0.92.

Assay: chemical genetic growth profiling, strain panel (AID 1159580);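 note: tested at 20 µM; growth read once vehicle control cultures reached saturation at 30 °C; 1 = growth at the plate median or of vehicle wells; lower values mean less growth of the strain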
Conditions: S. cerevisiae deletion strains, growth OD

O=C1CN(/N=C\c2ccc([N+](=O)[O-])o2)C(=O)N1
normalized growth (locus YAL013W, strain DEP1, hits give low values): 0.993
normalized growth (locus YAL021C, strain ccr4, hits give low values): 0.98
normalized growth (locus YAL026C, strain drs2, hits give low values): 0.956
normalized growth (locus YAL030W, strain snc1, hits give low values): 0.986
normalized growth (locus YBL061C, strain skt5, hits give low values): 0.987
normalized growth (locus YBR009C, strain hhf1, hits give low values): 0.977
normalized growth (locus YBR021W, strain FUR4, hits give low values): 0.997
normalized growth (locus YBR023C, strain chs3, hits give low values): 0.982
normalized growth (locus YBR171W, strain sec66, hits give low values): 0.982
normalized growth (locus YBR229C, strain ROT2, hits give low values): 1.01
normalized growth (locus YBR231C, strain swc5, hits give low values): 0.977
normalized growth (locus YBR279W, strain paf1, hits give low values): 0.97
normalized growth (locus YCL011C, strain gbp2, hits give low values): 0.964
normalized growth (locus YCL016C, strain dcc1, hits give low values): 0.99
normalized growth (locus YCL029C, strain bik1, hits give low values): 1.01
normalized growth (locus YCL061C, strain MRC1, hits give low values): 0.986
normalized growth (locus YCL069W, strain vba3, hits give low values): 0.956
normalized growth (locus YCR088W, strain abp1, hits give low values): 0.966
normalized growth (locus YDL005C, strain med2, hits give low values): 0.967
normalized growth (locus YDL035C, strain GPR1, hits give low values): 0.978
normalized growth (locus YDL040C, strain nat1, hits give low values): 0.97
normalized growth (locus YDL074C, strain BRE1, hits give low values): 0.914
normalized growth (locus YDL101C, strain DUN1, hits give low values): 0.995
normalized growth (locus YDL134C, strain PPH21, hits give low values): 1
normalized growth (locus YDL185W, strain tfp1, hits give low values): 0.99
normalized growth (locus YDL192W, strain arf1, hits give low values): 0.991
normalized growth (locus YDR001C, strain nth1, hits give low values): 0.975
normalized growth (locus YDR069C, strain doa4, hits give low values): 0.94
normalized growth (locus YDR101C, strain arx1, hits give low values): 0.976
normalized growth (locus YDR137W, strain rgp1, hits give low values): 1.02
normalized growth (locus YDR150W, strain NUM1, hits give low values): 1
normalized growth (locus YDR159W, strain sac3, hits give low values): 0.954
normalized growth (locus YDR162C, strain NBP2, hits give low values): 0.99
normalized growth (locus YDR195W, strain ref2): 0.979
normalized growth (locus YDR297W, strain sur2, hits give low values): 0.983
normalized growth (locus YDR318W, strain mcm21, hits give low values): 0.973
normalized growth (locus YDR334W, strain swr1, hits give low values): 0.976
normalized growth (locus YDR335W, strain msn5, hits give low values): 0.986
normalized growth (locus YDR388W, hits give low values): 0.995
normalized growth (locus YDR392W, strain spt3, hits give low values): 0.68 (active)
normalized growth (locus YDR502C, strain sam2, hits give low values): 0.974
normalized growth (locus YEL003W, strain gim4, hits give low values): 0.942
normalized growth (locus YEL037C, strain rad23, hits give low values): 0.963
normalized growth (locus YEL061C, strain CIN8 (second series), hits give low values): 0.969
normalized growth (locus YEL061C, strain CIN8, hits give low values): 0.996
normalized growth (locus YER015W, strain faa2, hits give low values): 0.961
normalized growth (locus YER016W, strain bim1, hits give low values): 0.96
normalized growth (locus YER110C, hits give low values): 0.99
normalized growth (locus YER111C, strain swi4, hits give low values): 0.981
normalized growth (locus YER155C, strain BEM2 (second series), hits give low values): 0.854 (active)
normalized growth (locus YER155C, strain BEM2, hits give low values): 0.998
normalized growth (locus YER167W, strain BCK2, hits give low values): 0.985
normalized growth (locus YFR010W, strain ubp6, hits give low values): 0.942
normalized growth (locus YGL078C, strain dbp3, hits give low values): 0.977
normalized growth (locus YGL086W, strain mad1, hits give low values): 0.977
normalized growth (locus YGL167C, strain pmr1, hits give low values): 0.983
normalized growth (locus YGL173C, strain kem1, hits give low values): 0.987
normalized growth (locus YGL227W, strain vid30, hits give low values): 0.979
normalized growth (locus YGL240W, strain doc1, hits give low values): 0.922
normalized growth (locus YGL248W, strain PDE1, hits give low values): 1
normalized growth (locus YGL253W, strain hxk2, hits give low values): 0.976
normalized growth (locus YGR078C, strain PAC10, hits give low values): 0.975
normalized growth (locus YGR135W, strain pre9, hits give low values): 0.963
normalized growth (locus YGR229C, strain SMI1, hits give low values): 0.958
normalized growth (locus YGR252W, strain gcn5, hits give low values): 0.804
normalized growth (locus YHR013C, strain ard1, hits give low values): 0.942
normalized growth (locus YHR027C, strain rpn1, hits give low values): 0.985
normalized growth (locus YHR030C, strain SLT2, hits give low values): 0.991 and 0.902
normalized growth (locus YHR079C, strain IRE1 (second series), hits give low values): 0.989
normalized growth (locus YHR079C, strain IRE1, hits give low values): 0.91
normalized growth (locus YHR094C, strain hxt1, hits give low values): 0.999
normalized growth (locus YHR129C, strain ARP1, hits give low values): 1
normalized growth (locus YHR142W, strain chs7, hits give low values): 0.946
normalized growth (locus YHR200W, strain rpn10, hits give low values): 0.985
normalized growth (locus YIL066C, strain RNR3, hits give low values): 1.01
normalized growth (locus YIL073C, strain SPO22, hits give low values): 0.969
normalized growth (locus YIL125W, strain kgd1, hits give low values): 0.987
normalized growth (locus YIR030C, strain dcg1, hits give low values): 0.994
normalized growth (locus YJL092W, strain hpr5, hits give low values): 0.971
normalized growth (locus YJL095W, strain BCK1 (second series), hits give low values): 0.982
normalized growth (locus YJL095W, strain BCK1, hits give low values): 0.969 and 0.892
normalized growth (locus YJL115W, strain asf1, hits give low values): 0.951
normalized growth (locus YJL129C, strain trk1, hits give low values): 0.968
normalized growth (locus YJL134W, strain LCB3, hits give low values): 1
normalized growth (locus YJL154C, strain vps35, hits give low values): 0.971
normalized growth (locus YJL164C, strain tpk1, hits give low values): 0.957
normalized growth (locus YJL166W, strain qcr8, hits give low values): 0.964
normalized growth (locus YJL168C, strain set2, hits give low values): 0.989
normalized growth (locus YJL187C, strain SWE1 (second series), hits give low values): 1.01
normalized growth (locus YJL187C, strain SWE1, hits give low values): 0.973
normalized growth (locus YJR043C, strain POL32, hits give low values): 0.979
normalized growth (locus YJR066W, strain TOR1, hits give low values): 0.87
